Experimental findings from PubChem BioAssay AID2075 (NMMLSC, 2009) are described below.

Calls of active or inactive are those of the source. The rule behind the calls is not given here.

The target of this test is Apoptosis regulator Bcl-2 (Homo sapiens) (UniProt P10415). Nature of the test: Bcl-2 Bim peptide interaction hit potency – biochemical, dose response, multiplexed HTS hits, confirmation (AID 2075). The note with it: bead-based flow cytometry, Bim peptide-Bcl-2 binding; series mostly up to 100 µM. On the technique in general: A flow cytometer gives signals particle by particle.
Sequence of Apoptosis regulator Bcl-2 (Homo sapiens) (P10415 whole entry, looked up): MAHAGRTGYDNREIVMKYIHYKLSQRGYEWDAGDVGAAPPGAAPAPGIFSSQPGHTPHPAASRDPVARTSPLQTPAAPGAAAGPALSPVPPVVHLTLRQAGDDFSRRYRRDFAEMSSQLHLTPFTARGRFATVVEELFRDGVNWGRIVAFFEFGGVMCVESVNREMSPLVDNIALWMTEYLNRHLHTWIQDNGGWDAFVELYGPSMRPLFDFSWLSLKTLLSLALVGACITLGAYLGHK
For the compound `CCN(CC)c1ccc(NC(=O)c2ccccc2Br)cc1S(=O)(=O)Nc1ccccc1OC`, the compound was called inactive.
Then `Oc1ccc(NCc2ccccc2OCc2ccccc2)cc1`, with “inactive”; and `COc1ccc(N2C(=O)C(Cl)=C(NC3C(=O)N(c4ccccc4)N(C)C3C)C2=O)cc1` (configuration not stated), with “inactive”.
The same measure for `CCOc1ccccc1CNc1ccc(O)cc1`: “inactive”.
Then `Cc1ccc(-c2cc(C(=O)Nc3nccs3)c3ccccc3n2)o1`, with “inactive”.
Turning to `CC(=O)Nc1ccc(-n2cc(-c3ccccc3)[nH]c2=S)cc1`, the compound was called inactive.
The same measure for `O=C(/C=C/c1ccc(-c2ccccc2[N+](=O)[O-])o1)c1ccccc1`: “inactive”; for `Cc1nnc(Sc2cc(NCCO)c([N+](=O)[O-])c3nonc23)s1`: “inactive”; for `O=c1c2c(n3nnnc3n1Cc1ccccc1)-c1ccccc1CC21CCCC1`: “inactive”.
Then `O=C1c2ccccc2C(=O)N1CN(C(=O)COc1ccc(Cl)cc1Cl)c1cccc(F)c1`, with “inactive”.
Consider `O=C1C(Cl)=C(N2CCN(c3ccccc3[N+](=O)[O-])CC2)C(=O)c2ccccc21`, for which the result was inactive.
Take `O=C1/C(=C\c2ccco2)NC(=S)N1c1ccccc1`: the compound was classed as inactive.
Then `CCN(CC)c1ccc(NC(=O)c2ccccc2F)cc1S(=O)(=O)Nc1ccccc1OC`, with “inactive”; and `S=c1[nH]cc(-c2ccccc2)n1-c1ccccc1`, with “inactive”; and `O=C(Nc1nnc(COc2ccc(Cl)cc2)s1)c1ccco1`, with “inactive”.
With `COc1ccccc1-n1c(-c2ccccc2)c[nH]c1=S`, the call was inactive.
On to `C=CS(=O)(=O)c1sc(Cl)c(N2CCOCC2)c1[N+](=O)[O-]`, for which the result was inactive.
The same measure for `Cc1ccc(-c2cc(-c3ccc(F)cc3)c(C#N)c(N)n2)o1`: “inactive”; for `CNC(CC(=O)c1ccc([N+](=O)[O-])cc1)C(Cl)(Cl)Cl` (configuration not stated): “inactive”; for `Cc1ccc(-c2cc(-c3ccc(C)o3)nc(N)c2C#N)cc1`: “inactive”.
Then `Cc1cc(-c2cc(-c3ccc(Cl)cc3)nc(N)c2C#N)co1`, with “inactive”; and `COc1ccc(N2C(=O)C(Cl)=C(Oc3cccc(OC)c3)C2=O)cc1`, with “inactive”; and `COc1cc(N=C2SSNC2Cl)c(OC)cc1Cl` (configuration not stated), with “inactive”.
As to `CNC1CCC(Br)CC(C(=O)/C=C/c2cccc(OC)c2OC)C1=O` (configuration not stated), the outcome was inactive.
The same measure for `CCN(CC)c1ccc(NC(=O)COc2ccccc2C)cc1S(=O)(=O)Nc1ccccc1OC`: “inactive”; for `COc1cc(CNc2ccc3[nH]c(=O)[nH]c3c2)cc(Br)c1OCC(=O)NC(C)(C)C`: “inactive”.
The same measure for `CCN1C(=O)/C(=C\C=C2/C=CC=CN2CC)SC1=S`: “inactive”.
